# Source: patent US20220289795, “EFFICIENT METHOD FOR PREPARING PPR PROTEIN AND USE OF THE SAME” (EditForce, Inc., published 2022)
# Target: T1, v3.1_PPR16 (Artificial Sequence)
# T1 chain: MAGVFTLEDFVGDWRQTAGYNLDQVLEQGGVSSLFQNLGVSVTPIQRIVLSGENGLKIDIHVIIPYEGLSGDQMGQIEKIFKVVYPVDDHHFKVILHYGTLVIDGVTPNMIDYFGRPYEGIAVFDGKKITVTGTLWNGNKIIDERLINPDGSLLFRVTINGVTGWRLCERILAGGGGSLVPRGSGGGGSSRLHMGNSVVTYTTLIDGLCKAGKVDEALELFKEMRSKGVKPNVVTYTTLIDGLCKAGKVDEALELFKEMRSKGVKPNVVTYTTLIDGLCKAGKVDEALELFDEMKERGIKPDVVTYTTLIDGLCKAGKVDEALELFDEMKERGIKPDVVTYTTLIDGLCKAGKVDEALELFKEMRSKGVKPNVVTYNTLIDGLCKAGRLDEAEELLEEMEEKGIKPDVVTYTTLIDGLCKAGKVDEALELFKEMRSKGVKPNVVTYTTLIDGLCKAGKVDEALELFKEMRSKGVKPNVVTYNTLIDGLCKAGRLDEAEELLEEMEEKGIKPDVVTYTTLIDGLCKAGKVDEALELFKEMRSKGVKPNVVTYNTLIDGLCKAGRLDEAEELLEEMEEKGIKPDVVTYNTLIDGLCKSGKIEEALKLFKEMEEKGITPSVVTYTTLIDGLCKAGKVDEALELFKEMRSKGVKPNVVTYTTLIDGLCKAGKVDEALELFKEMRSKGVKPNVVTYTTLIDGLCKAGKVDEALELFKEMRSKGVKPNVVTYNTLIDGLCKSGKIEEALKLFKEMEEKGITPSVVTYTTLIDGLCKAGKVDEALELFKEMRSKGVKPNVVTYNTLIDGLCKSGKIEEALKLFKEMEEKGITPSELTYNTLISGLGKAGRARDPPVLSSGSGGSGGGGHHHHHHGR
# Assay: RPB-ELISA
# Conditions: tags: N-terminal luciferase, C-terminal 6xHis; label: 5'-biotin; ssRNA
# Protocol: RNA probes consisting of a designed 30-base sequence containing 18 bases of the target sequence and modified by biotinylation at the 5′ end (RNA_1, RNA_2, RNA_3, RNA_4, and RNA_5, SEQ ID NOS: 61 to 65) were synthesized (Grainer). To a streptavidin-coated plate (Thermo fisher), the 5′-end biotinylated RNA probes were added, reaction was allowed at room temperature for 30 minutes, and the plate was washed with a lysis buffer (20 mM Tris-HCl, pH 7.6, 150 mM NaCl, 5 mM MgCl₂, 0.5% NP-40, 1 mM DTT, 0.1% BSA). For background measurement, wells to which RNA was not added, but 100 μL of the lysis buffer, 1 μL of 100 mM DTT, and 1 μL of 40 unit/4 RNase inhibitor (Takara, 2313A) were added were also prepared. Then, 200 μL of a blocking buffer (20 mM Tris-HCl, pH 7.6, 150 mM NaCl, 5 mM MgCl₂, 0.5% NP-40, 1 mM DTT, 1% BSA) was added, and the plate surface was blocked at room temperature for 30 minutes. Then, 100 μL of E. coli lysate containing luciferase-fused PPR protein having a luminescence level of 1.5×10⁸ LU/μL was added to each well, and the binding reaction was allowed at room temperature for 30 minutes. The well was washed 5 times with 200 μL of a washing buffer (20 mM Tris-HCl, pH 7.6, 150 mM NaCl, 5 mM MgCl₂, 0.5% NP-40, 1 mM DTT). […] The background (luminescence signal value obtained with adding the PPR protein and without adding RNA) was subtracted from the luminescences of the samples to which a solution containing each RNA and PPR protein was added, and the obtained values were used as the binding powers between the PPR protein and RNA.
# By using the V3.1 motif, PPR proteins for the same 23 kinds of target sequences were similarly prepared (SEQ ID NOS: 411 to 433 for the nucleotide sequences, and SEQ ID NOS: 434 to 456 for the amino acid sequences), and bindings of all the combinations were analyzed by using RPB-ELISA. The experimental method was the same as that used in Example 3.
row,Sequence,binding signal [log2 luminescence]
1,GGUGGUGAGGCCCUGGGC,20.6
2,GUGGGGGUGGUAGGAAAU,22.6
